Measurements published in PubChem BioAssay AID602449 (Sanford-Burnham Center for Chemical Genomics, 2012).
The whole screen tested about 360,000 compounds, of which about 5,000 (1.4%) were called active.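 The calls were made as follows: active = inhibition of 50% or more, scaled per plate between neutral and stimulator controls; inactive = the rest.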 Shown is part of a subset that was picked to be rich in actives.

experiment: mitochondrial permeability transition pore inhibitors, primary screen, biochemical, isolated mouse mitochondria, absorbance (AID 602449); settings: Ca2+ swelling absorbance, 30 min, at 10 µM, hits give high values;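 also: 0% = DMSO wells given calcium and 100% = 1 mM EGTA wells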

| Compound | inhibition |
| --- | --- |
| Cc1ccc(CC(=O)Nc2ccc(OC(F)F)c(Cl)c2)cc1C | 60% (active) |
| O=C(OC1CC2CC1[C@H]1CCCCN1C2=O)N1CCOCC1 (stereo not given in full) | -3% (inactive) |
| Cc1ccc(CN(CC(=O)NCC2CCCO2)S(=O)(=O)c2ccc(C)cc2)cc1 (stereo not given) | 0.1% (inactive) |
| COC(=O)c1ccc(C(=O)NC2CC(C)(C)Cc3c2cnn3-c2ccc(F)cc2)nc1 (stereo not given) | -1.7% (inactive) |
| NC(=O)C1CCN(C(=O)c2ccc(C(F)(F)F)cc2)CC1 | -3.2% (inactive) |
| CCN(CC)c1ccc(NC(=O)c2ccc(=O)[nH]c2)cc1S(=O)(=O)Nc1ccc(OC)cc1 | -0.4% (inactive) |
| CCCCn1c(N)c(N(CCC(C)C)C(=O)c2ccc([N+](=O)[O-])o2)c(=O)[nH]c1=O | -0.3% (inactive) |
| Cc1cccc(C(=O)OCC(=O)NC(C)C2CC3CCC2C3)c1O (stereo not given) | 0.9% (inactive) |
| CC(C)(C)Nc1c(-c2cccs2)nc2ccccn12 | 0.8% (inactive) |
| CC(=O)Nc1ccc(C(=O)CSc2nc3ccc(C)cc3[nH]2)cc1 | -1.5% (inactive) |
| O=C(NCCc1ccccn1)c1ccc(COc2ccccc2)o1 | -1.4% (inactive) |
| CC(NC(=O)CN1CCN(Cc2ccc(Cl)cc2)C1=O)c1ccc2c(c1)OCCO2 (stereo not given) | -2.1% (inactive) |
| CCCNC(=O)c1cc(C2CCCCN2S(=O)(=O)c2cn(C)cn2)on1 (stereo not given) | 0.2% (inactive) |
| COC(=O)Cc1ccc(NC(=S)NCc2ccco2)cc1 | -0.8% (inactive) |
| Cc1ccc(NC(=O)Nc2cc(-c3ccccc3)nn2C)cc1Cl | 83.1% (active) |
| COc1ccccc1Nc1ncc(C(C)=O)c(C)n1 | -2.1% (inactive) |
| ONC(=Nc1ccc(Cl)cc1)c1ccccc1Cl | 1% (inactive) |
| CC(NCC(=O)Nc1cc(Cl)cc(Cl)c1)c1ccccc1 (stereo not given) | 3.1% (inactive) |
| COc1ccc(Sc2ccc(NC(=O)c3cccc(Cl)c3)cc2C#N)cc1 | 80.5% (active) |
| Cc1cc(C)c(NC(=O)CS(=O)CC(=O)Nc2cccnc2)c(C)c1 (stereo not given) | -1.4% (inactive) |
| Cc1c(Cl)cccc1NC(=O)NCCCN1CCCC1=O | -0.1% (inactive) |
| S=C(Nc1cccc(Br)c1)N1CCn2cccc2C1c1cccnc1 (stereo not given) | 63.5% (active) |
| CCCCCOc1ccc(CSC2=NCCN2)cc1[N+](=O)[O-] | -1.4% (inactive) |
| CCC1CCCCN1C(=S)Nc1ccc(SC(F)F)cc1 (stereo not given) | 34% (inactive) |

| Compound | inhibition |
| --- | --- |
| Cc1ccc(NC(=O)c2ccc(Oc3ncccn3)cc2)cc1 | 0.4% (inactive) |
| Brc1ccc(CSc2ccc(-c3ccco3)nn2)cc1 | 57.6% (active) |
| CC1(C)CC(=O)c2cc(OCC(=O)NCC3CCCO3)ccc2O1 (stereo not given) | -1.4% (inactive) |
| NS(=O)(=O)c1ccc2nc(NC(=O)C3=COCCO3)sc2c1 | -0.6% (inactive) |
| O=C(CN(c1cccc(Cl)c1)S(=O)(=O)c1ccccc1)NN=C1CCCC1 | 0.3% (inactive) |
| O=C(Nc1nnc(SCc2ccccc2Cl)s1)c1cccc([N+](=O)[O-])c1 | 96.3% (active) |
| CC(=O)c1cccc(NC(=O)[C@@H](NC(N)=O)C(C)C)c1 | 0.5% (inactive) |
| Cc1ccc(C)c(S(=O)(=O)N2CCN(c3ncnc4sccc34)CC2)c1 | 86.5% (active) |
| Cc1cc(OCCCC(=O)NCCN2C(=O)S/C(=C\c3cccnc3)C2=O)ccc1Cl | 84.3% (active) |
| CCCCOC(=O)CNc1nnc(SCC(=O)OCC)[nH]c1=O | 77.3% (active) |
| O=C(N/N=C/c1ccc(O)c(O)c1)C1c2ccccc2Oc2ccccc21 | 104% (active) |
| CC(C)(C)NC(=O)NC(=O)COC(=O)Cc1c(F)cccc1Cl | 2% (inactive) |
| COc1cc2c(C(=O)N3CCN(C)CC3)c(CSc3ccccc3)n(C)c2cc1Br | -3.4% (inactive) |
| COc1cccc(NC(=O)c2ccccc2N(Cc2ccccc2)S(C)(=O)=O)c1 | 0% (inactive) |
| Cc1cccc(NS(=O)(=O)c2cccc(C(=O)NNC(=O)c3ccccc3O)c2)c1 | 6.9% (inactive) |
| CN(C)CCNC(=O)c1cccc(-c2cnc3c(NC=O)cc(-c4cccc(C(F)(F)F)c4)cn23)c1 | -2.1% (inactive) |
| COc1ccc(S(=O)(=O)N2CCC(C(=O)NCCC(=O)Nc3ccccc3OC)CC2)cc1 | 1% (inactive) |
| O=S(=O)(Nc1ccc(O)c2ccccc12)c1ccc(OC(F)(F)F)cc1 | 34.9% (inactive) |
| CC1CCN(c2ccc(-c3ccc(NC(=O)c4ccco4)cc3)nn2)CC1 | 0.3% (inactive) |
| COCCCNC(=O)CN1C(=O)CSc2ccc(S(=O)(=O)N3CCOCC3)cc21 | 2.1% (inactive) |
| Fc1ccc(N2N=C(c3cccs3)CC2c2ccco2)c(F)c1 (stereo not given) | 57.7% (active) |
| Cc1nn(-c2ccccc2)c2sc(C(=O)N(Cc3ccco3)C(C)C(=O)NC(C)(C)C)cc12 (stereo not given) | -3.6% (inactive) |
| Cc1nc2nc(SCC(=O)Nc3cccc(F)c3)[nH]c2cc1Br | 63.9% (active) |
| NC[C@H](Cc1ccccc1)NCCc1cc(C(F)(F)F)cc(C(F)(F)F)c1 | 88.5% (active) |

| Compound | inhibition |
| --- | --- |
| CS(=O)(=O)N(CC(=O)Nc1ccc(Cl)c(Cl)c1)C1CCCCC1 | 61.3% (active) |
| CC(=O)Nc1cccc(-c2nc3ccccc3s2)c1C | -0.5% (inactive) |
| Cc1sc2ncnc(N3CCC(C(=O)NNC(=O)c4ccc(F)cc4)CC3)c2c1C | 0.7% (inactive) |
| CCC(c1nc2ccccc2[nH]1)n1c(=O)c(-c2cccs2)nc2ccccc21 (stereo not given) | 2.6% (inactive) |
| O=C(/C(=C/c1cccc(Cl)c1)c1nc2ccccc2[nH]1)c1ccccc1 | 84.4% (active) |
| CC(=O)N(CC1CCCO1)C1(C(=O)NC2CCCC2)CCCCC1 (stereo not given) | 1.8% (inactive) |
| COc1ccc(NC(=O)CN(C)C(=O)c2cccc(S(=O)(=O)N3CCN(c4ccccc4)CC3)c2)cc1 | 1.3% (inactive) |
| O=C(NCCCn1ccnc1)C(=O)c1cn(CC(=O)N2CCCCCC2)c2ccccc12 | 0% (inactive) |
| COc1ccc(CCNC(=O)COC(=O)Cc2cc(OC)c(OC)c(OC)c2)cc1 | 0% (inactive) |
| Cc1cc(C)cc(OCC(=O)O/N=C(\N)Cc2ccc([N+](=O)[O-])cc2)c1 | 3.2% (inactive) |
| Cn1c(N2CCOCC2)c(C=O)c2ccccc21 | -0.1% (inactive) |
| Cc1c(Cl)c([N+](=O)[O-])nn1CC(=O)NCC1CCCO1 (stereo not given) | -1.6% (inactive) |
| COc1cccc(-c2cnc(OC(C)(C)C)nc2OC(C)(C)C)c1 | -0.3% (inactive) |
| CCOC(=O)N1CCN(C(=O)C2CCN(c3ncnc4c3sc3cccc(F)c34)CC2)CC1 | 50% (active) |
| CCCCn1c(N)c(N(CC(C)C)C(=O)c2cccc(S(=O)(=O)N3CC(C)OC(C)C3)c2)c(=O)[nH]c1=O (stereo not given) | 6.1% (inactive) |
| COc1cccc(C(=O)Nc2nnc(S(=O)(=O)N3CCOCC3)s2)c1 | -1% (inactive) |
| O=C(/C=C(O)/C=C/c1ccc(O)cc1)/C=C/c1ccc(O)cc1 | 75.2% (active) |
| Cc1cc(Br)ccc1NC(=O)c1cnc(N2CCN(c3ccccn3)CC2)c2ccccc12 | 0.4% (inactive) |
| CCCc1nn(C)c2c(=O)[nH]c(-c3cc(S(N)(=O)=O)ccc3OCC)nc12 | -0.3% (inactive) |
| O=C(NNS(=O)(=O)c1ccc(F)cc1)c1ccc([N+](=O)[O-])cc1Cl | -0.9% (inactive) |
| Cc1c(C(=O)NCC2CC2)sc(=O)n1Cc1cccc(F)c1 | -2.3% (inactive) |
| COc1ccc2oc(C(=O)N(CC(C)C)C3CCS(=O)(=O)C3)c(C)c2c1 (stereo not given) | -1.1% (inactive) |
| CCc1cc(C(=O)OC)c(NC(=O)CC2Sc3ccc(C(F)(F)F)cc3NC2=O)s1 (stereo not given) | 3.8% (inactive) |
| CCCCN(CCCC)CCC(O)c1cc2c(Cl)cc(Cl)cc2c2cc(C(F)(F)F)ccc12 (stereo not given) | 112% (active) |

| Compound | inhibition |
| --- | --- |
| CCCc1cc(=O)n2[nH]c(C)c(-c3ccc(Cl)cc3)c2n1 | 1.2% (inactive) |
| CCOC(=O)N1CCN(C(=O)c2nn(-c3ccc(C)cc3)c(=O)c3c2c2ccccc2n3C)CC1 | 11.3% (inactive) |
| COc1cc(CNCc2ccc(OC)c3ccccc23)cc(OC)c1OC | 90.9% (active) |
| Cn1nccc1C(=O)NC1CCCc2c1cnn2-c1ccccc1F (stereo not given) | 102% (active) |
| O=S(=O)(c1ccccc1)N1CCC(c2ccccc2)CC1 | 1.4% (inactive) |
| Cc1ccc2c(c1)C(c1ccccc1)N(C(=O)c1ccc(S(=O)(=O)N3CCOCC3)cc1)CC(=O)N2 (stereo not given) | -0.3% (inactive) |
| COc1ccc(S(=O)(=O)N2CCN(C(C)C(=O)Nc3ccc(C(C)C)cc3)CC2)cc1 (stereo not given) | 0.5% (inactive) |
| CC(Cc1cccs1)NC(=O)c1cccc(Cl)c1 (stereo not given) | 4.2% (inactive) |
| CSc1nsc(NC(=O)Nc2ccccc2)n1 | 85.4% (active) |
| O=C(Nc1ccc(F)cc1)C1CCN(C(=O)c2ccc([N+](=O)[O-])cc2)CC1 | 0.6% (inactive) |
| COCCn1c(CN(Cc2ccccc2)Cc2ccccc2)nc2c1c(=O)n(C)c(=O)n2C | 0.9% (inactive) |
| CCN(Cc1ccncc1)C(=O)CCc1ccccc1 | 4% (inactive) |
| Cc1noc(C)c1S(=O)(=O)Nc1ccc(C(=O)N2CCN(c3ccc(F)cc3)CC2)cc1 | -2% (inactive) |
| CCCc1nc2c(c(=O)c3ccccc3n2C)c(=O)n1C1CCCCCC1 | 77.9% (active) |
| CC(C(=O)Nc1ccc(O)c(C(=O)O)c1)N1C(=O)/C(=C/c2cccs2)SC1=S (stereo not given) | -1.2% (inactive) |
| O=C(COc1ccc(NC(=O)c2ccccc2[N+](=O)[O-])cc1)c1ccc(F)cc1 | -1.1% (inactive) |
| Cc1ccc(C(=O)c2ccc(N3CCN(C)CC3)c([N+](=O)[O-])c2)cc1 | 0.6% (inactive) |
| CCOc1ccc(NC(=O)CN(C)C(=O)CSc2ccccc2)cc1OCC | 1% (inactive) |
| N#CC1=C(N)Oc2cc(N)ccc2C1c1ccccc1 (stereo not given) | -0.1% (inactive) |
| COc1ccccc1CNC(=O)CCCNS(=O)(=O)c1cccc2nsnc12 | -0.6% (inactive) |
| COc1cc(NC(=S)NCc2ccc(S(N)(=O)=O)cc2)cc(OC)c1 | -1% (inactive) |
| COC(=O)C1=CN(c2c(C)cc(C)cc2C)C(N)=C(C#N)C1c1cccc(F)c1 (stereo not given) | 1.1% (inactive) |
| O=C(NCc1ccccn1)c1cnc2sccn2c1=O | -2.8% (inactive) |
